# Source: PubChem BioAssay AID504847 (National Center for Advancing Translational Sciences (NCATS), 2011)
# “And” between values parts separate entries of the source, which are not always exact repeats. Equal values may be shown once. The campaign covered roughly 400,000 compounds. About 3,700 (0.93%) were called active. Roughly 3% stayed inconclusive and do not appear here. Only a selection was taken, and actives are over-represented in it overall. A number with no mark means an inactive call. Calls follow the shape of the dose curve; as a rule, active = well fitted inhibition curve with a large enough effect; inconclusive = small, poorly fitted or top-dose-only effect, or another doubt; inactive = no such curve, though single readings can be large or run the other way. Where a SMILES comes first, the peptide text is derived from it. Side-chain parts run from the residue outwards. [ ]: non-standard residue; d: D form. The star is where a group is joined. X1 = CCC(C)C(N)C1=NC(C(=O)*)CS1; Orn = NCCC[CH](N)C(=O)O
# Target: Vitamin D3 receptor (Homo sapiens) (UniProt P11473)
# Assay: Inhibitors of the vitamin D receptor (VDR): qHTS
# Details: VDR-SRC2-3 peptide fluorescence polarization, 2 h; max response, negative = inhibition: active compounds read low
# Outline: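 FP read-out; VDR + SRC2-3 coactivator peptide; 23 nl compound by pintool; 2 h RT incubation; reagents held at 4 deg C, protected from light.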
# % is scaled to controls: 0 for no effect and ±100 for the full control effect; potency is read from the fitted curve at half-maximal effect.
# Vitamin D3 receptor (Homo sapiens), sequence (P11473 whole entry, looked up): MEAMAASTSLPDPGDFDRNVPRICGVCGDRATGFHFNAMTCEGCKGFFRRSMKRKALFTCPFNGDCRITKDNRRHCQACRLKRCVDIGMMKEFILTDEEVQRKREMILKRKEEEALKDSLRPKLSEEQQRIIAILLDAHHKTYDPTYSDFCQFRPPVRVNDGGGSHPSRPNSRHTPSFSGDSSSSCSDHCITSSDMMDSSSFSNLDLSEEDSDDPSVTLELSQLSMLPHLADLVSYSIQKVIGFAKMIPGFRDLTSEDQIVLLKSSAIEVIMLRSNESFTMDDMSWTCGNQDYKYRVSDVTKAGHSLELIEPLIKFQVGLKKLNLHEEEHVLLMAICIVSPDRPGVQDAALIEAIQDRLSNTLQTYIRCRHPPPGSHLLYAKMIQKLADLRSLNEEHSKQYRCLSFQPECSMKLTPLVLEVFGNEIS
Structure (SMILES),"max response, negative = inhibition",Potency
N#Cc1c(N)sc2c1CCN(C(=O)OCc1ccccc1)C2,-3.82%,
C=C(C(C)=O)C(O)c1cccs1 (stereo unspecified),-7.76%,
CCOc1cc(-c2nnc(SCC(=O)NC3CCCCC3)nc2-c2ccc(OC)c(OCC)c2)ccc1OC,15.8%,
CCC(C)C(N)C1=NC(C(=O)NC(CC(C)C)C(=O)NC(CCC(=O)O)C(=O)NC(C(=O)NCCCCC2NC(=O)C(CC(N)=O)NC(=O)C(CC(=O)O)NC(=O)C(Cc3cnc[nH]3)NC(=O)C(Cc3ccccc3)NC(=O)C(C(C)CC)NC(=O)C(CCCN)NC2=O)C(C)CC)CS1 (stereo not drawn) (cyclo(DNK([Ile-Glu-Leu-X1])[Orn]IFH); configuration not given here),-26.4%,
O=C(Nc1cccc2cccnc12)C(F)(F)F,3.86%,
CCN1CCC(O)(/C=C/c2ccc(C)cc2)C(C(=O)/C=C/c2ccc(C)cc2)C1 (stereo unspecified),,25.1 µM (active)
O=C(Cn1c(=O)n(-c2ccc(F)cc2)c(=O)c2sc3ccccc3c21)NC1CCCC1,8.11%,
Cc1nc([N+](=O)[O-])nn1C12CC3CC(CC(Br)(C3)C1)C2,,20 µM (active)
O=c1[nH]c(CSc2ncc(-c3ccc(F)cc3)n2Cc2ccco2)nc2ccccc12,7.47%,
CCCn1c2ccccc2c2cnn(CC(=O)N(CC)c3cc(C)ccc3C)c(=O)c21,3.02%,
CCOC(=O)c1c(NC(=O)CSc2nnc(CNc3ccc(C)cc3C)o2)sc(C)c1C,-11.8%,
CC(C)(C)c1ccc(S(=O)(=O)N2CCN(C(=O)c3cc(-c4ccc(Br)cc4)n[nH]3)CC2)cc1,0.49%,
COc1ccc(/C=C/C(=O)c2cc(Br)ccc(=O)c2O)cc1,,50.1 µM (active)
COC(=O)c1ccc(-c2nc3cc(NC(C)=O)ccc3o2)cc1,-22.5%,
O=C(O)[C@@H](S)[C@H](S)C(=O)O,,17.8 µM (active)
O=C(c1cccc(F)c1)N1CCC2(CCCN(Cc3ccncc3)C2)CC1,-10.4%,
Cc1c(-c2nc(-c3ccc4c(c3)OCO4)no2)nnn1-c1ccc(Br)cc1F,14.1%,
COc1ccc(C(=O)c2oc3ccc(Br)cc3c2NC(C)=O)cc1,-3.63%,
COc1ccccc1N1CCN(/N=C/c2ccc(O)cc2O)CC1,-16.7%,
CCS(=O)(=O)c1ncc(N(Cc2ccc(F)cc2)Cc2ccco2)c(C(=O)Nc2cc(C)ccc2C)n1,-5.22%,
CC(C)(C)c1nnc(NC(=O)C2c3ccccc3Oc3ccccc32)s1,,35.5 µM (active)
CCOC(=O)c1c(NC(=O)COc2cc(C)ccc2C(C)C)sc(C)c1C,,39.8 µM (active)

Structure (SMILES),"max response, negative = inhibition",Potency
COc1ccc(Br)cc1/C=N/Nc1ccc(S(=O)(=O)Nc2ccccc2C(=O)O)cc1[N+](=O)[O-],,79.4 µM (active)
O=C(Nc1ccc2nc(SCC(=O)N3CCc4ccccc43)sc2c1)c1ccccc1F,0.401%,
CCOCCCNC(=O)c1c(NC(=O)Cc2coc3ccc(C)cc23)sc2c1CCC2,8.22%,
CN1CCN(C(=O)c2ccc(-c3ccc(Br)cc3)o2)CC1,-9.02%,
C=C(C(C)=O)C(O)c1ccc([N+](=O)[O-])cc1 (stereo unspecified),,50.1 µM (active)
O=C(Nc1ccccc1-c1ccccc1)c1ccccc1[N+](=O)[O-],-7.79%,
CC1CCN(C(=O)c2ccc3c(c2)NC(=O)CN3)CC1,8.33%,
COc1ccc(NC(=O)CSc2nc3ncccc3[nH]2)c(OC)c1,22.9%,
Cc1ccc(SCC(=O)N2CCN(c3ccc(F)cc3)CC2)cc1,9.21%,
COc1ccc(CCN2C(=O)C(C)=C(C)C2=O)cc1OC,-14.3%,
CCOC(=O)c1cnc2c(C)cc(Cl)cc2c1NCCc1ccc(OC)c(OC)c1,2.98%,
COc1cc(C(=O)Nc2ccc(-n3c(C)nc4ccccc4c3=O)cc2)cc(OC)c1OC,-3.22%,
COc1ccc(OC)c(NC(=O)C2CCN(S(=O)(=O)c3ccc(C)cc3)CC2)c1,29.3%,
Cc1nc2ccccn2c(=O)c1NC(=O)c1c(F)cccc1F,13.4%,
Cc1ccc(C2CCN(C(=O)c3cnn(-c4ccccc4Cl)c3C3CCN(C(=O)OC(C)(C)C)CC3)C2)cc1 (stereo unspecified),14.7%,
Cc1ccc(N2CCN(C(=O)c3cccs3)CC2)c(C)c1,7.64%,
CN(C)c1ccc(/C=N/NC(=O)C(O)c2ccc(Br)cc2)cc1 (stereo unspecified),5.61%,
CCOC(=O)c1ccccc1N1C(=O)C2Sc3[nH]c(=O)sc3C(/C=C/c3ccccc3)C2C1=O (stereo unspecified),-26.2%,
Cc1ccc(-c2cnc(NCc3ccc(C(C)C)cc3)n2C)cc1,-12.2%,
CCOc1ccc(S(=O)(=O)N2CCN(C(=S)NCC3CCCO3)CC2)cc1 (stereo unspecified),28.2%,
CC(C)(C)c1ccc(C(=O)N2CCC(c3nc(-c4ccc(S(=O)(=O)N5CCCC5)cc4)no3)CC2)cc1,-2.01%,
CN(C)N=Nc1ccc2nc[nH]c2c1,,35.5 µM (active)

Structure (SMILES),"max response, negative = inhibition",Potency
O=C(NCCc1ccc(Cl)cc1)c1ccc2c(c1)N(Cc1ccc(F)cc1)C(=O)CS2,-1.91%,
CC1=Nc2cc(C(=O)N3CCC(C)CC3)ccc2Sc2ccc(Cl)cc21,-2.31%,
COCCNC(=O)CSc1nc(-c2ccccc2)[nH]c1-c1ccc(C)cc1,-12.4%,
CCCN(CCC)CCCNC(=O)Cn1ncc2c3ccccc3n(Cc3ccccc3)c2c1=O,11.1%,
CCOC(=O)c1ccc(NC(=O)c2c(NCc3cccs3)sc3c2CCCC3)cc1,-5.89%,
COc1ccc(CCNC(=O)CCCn2c(=O)c3ccccc3n(Cc3ccc(C)cc3)c2=O)cc1OC,-9.82%,
O=C(c1csnn1)N1CCC[C@@]2(CCN(Cc3nccs3)C2)C1,1.05%,
O=C1c2ccccc2C(=O)N1c1ccc(S(=O)(=O)N2CCOCC2)c2ccccc12,-4.23%,
CCN(CC)C(=O)CSc1nc2cc3c(cc2c(=O)n1CCCC(=O)NCc1ccc2c(c1)OCO2)OCO3,4.85%,
CCOC(=O)C1Sc2[nH]c(=O)sc2C(c2ccc(Cl)cc2)C1C(=O)OCC (stereo unspecified),,79.4 µM (active)
O=S(=O)(Nc1cccc2cccnc12)c1cccc2cccnc12,-4.84%,
O=C(CSc1nc(-c2cccc(F)c2)[nH]c1-c1ccccc1)Nc1ccc2c(c1)OCO2,-7.99%,
O=C(NCCCc1ccccc1)c1ccc2c(c1)sc1nc(-c3ccc(F)cc3)cn12,9.26%,
Cc1cccc(C(CC(=O)NCC2(c3ccccc3)CCCC2)c2ccccc2)c1O (stereo unspecified),-3.18%,
COc1ccc(-c2nc(Cn3c(=O)cc(C)c4c(C)nn(-c5ccccc5)c43)c(C)o2)c(OC)c1,3.2%,
CC(=O)Oc1ccc(N(C(C)=O)S(=O)(=O)c2ccc3ccccc3c2)cc1Br,7.52%,
COc1ccccc1-c1noc(CSc2nnc(-c3ccccc3)n2-c2ccc(C)c(C)c2)n1,5.39%,
Cc1ccc(S(=O)(=O)c2nc(-c3cccs3)oc2N2CCCCC2)cc1,28.2%,
Cc1cccc(C)c1Nc1c(-c2ccccc2O)nc2ncccn12,11.5% and -13.4%,
COc1cc(NC(=O)c2noc3c2CSc2ccccc2-3)cc(OC)c1OC,1.93%,
COc1ccc2c(c1)C=C(C(=O)NCc1cc(Br)ccc1OC)CO2,8.92%,
CCn1cc(C(=O)NCc2ccc(C)cc2)c(=O)c2cc(S(=O)(=O)N3CCc4ccccc4C3)ccc21,-10.3%,

Structure (SMILES),"max response, negative = inhibition",Potency
CCOC(=O)Cc1csc(SCC(=O)Nc2ccc(C)cc2F)n1,-24.6%,
CC1=C/C(=N\OS(=O)(=O)c2ccccc2)C=CC1=O,,31.6 µM (active)
COc1ccc(CCNC(=O)c2ccc3c(c2)nc(C)n3-c2ccc(Br)cc2)cc1OC,12.9%,
CCN1C(=O)c2ccccc2Sc2ccc(NC(=O)Cc3ccc(OC)cc3)cc21,7.46%,
CCN(CCCNC(=O)Cn1ncc2c([nH]c3ccccc32)c1=O)c1cccc(C)c1,2.86%,
COc1ccc(OC)c(-n2c(-c3ccn[nH]3)n[nH]c2=S)c1,-3.11%,
CC1(C)OC2CC(=O)OC[C@@]23C1CC(=O)[C@]1(C)C3CC[C@@]2(C)C(c3ccoc3)OC(=O)C3O[C@@]321 (stereo partly specified),3.74%,
O=C1C=CC(=O)N1c1ccc(N2CCCCC2)cc1,,17.8 µM (active)
COc1cc2c(cc1OC)CC(=O)N(CCCN(C)C[C@H]1Cc3cc(OC)c(OC)cc31)CC2,7.93%,
CC(=O)Oc1c2c(c3c(c1CC=C(C)C)O[C@@]14C(=CC5CC1C(C)(C)OC4(C/C=C(\C)C(=O)O)C5=O)C3=O)OC(C)(CCC=C(C)C)C=C2 (stereo partly specified),,3.16 µM (active)
CC(=O)c1ccc(NS(=O)(=O)c2ccc(-c3cc(C)no3)s2)cc1,-0.0795%,
O=c1[nH]c(/C=C\c2cccc(C(F)(F)F)c2)nc(O)c1[N+](=O)[O-],,44.7 µM (active)
O=C1/C(=C\c2ccc(O)cc2)CCC1CNc1ccc(Cl)cc1 (stereo unspecified),,79.4 µM (active)
COc1ccc(CCC(=O)c2c(O)cc(OC3OC(CO)C(O)C(O)C3O[C@@H]3OC(C)C(O)C(O)C3O)cc2O)cc1O (stereo partly specified),-4.57%,
COC(=O)c1sc(=S)n(-c2ccccc2)c1N,,79.4 µM (active)
COc1ccc(CNC(=O)C2CCN(C(=O)c3ccco3)CC2)cc1,3.03%,
CC(C)(C)c1ccc(S(=O)(=O)Nc2ccc(O)c(Sc3nc4ccccc4s3)c2)cc1,-10.5%,
CCN(CCCNC(=O)c1cc2cc3cc(OC)ccc3nc2s1)c1ccccc1,-7.19%,
CCOc1ccc(Nc2c(S(=O)(=O)c3ccccc3)cnc3ccccc23)cc1,-2.09%,
Cc1oc(-c2ccccc2)nc1Cn1c(SCc2cccc(C(F)(F)F)c2)nc2cccnc21,2.78%,
